# Compound activity as filed in PubChem BioAssay.
# CHO-K1 Ca ag = M1 agonist counterscreen hit in parental CHO-K1 cells. 0.48% of 360,000 active. activation, % at 3 µM. Fluo-8 calcium fluorescence; scaled to maximal ATP response, vehicle zero; in the data active = activation above about 15%;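 note: untransfected CHO-K1 host cells lacking M1 receptor as counterscreen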
# CHRM1 PAM = positive allosteric modulators of human M1 muscarinic receptor; CHO-K1 hM1, Fluo-8 calcium fluorescence, ACh EC20; 0% = ACh EC20, 100% = maximal ACh; P11229; activation, % at 3 µM; 0.088% of 360,000 active; in the data active = activation above about 19%, passing the limit was not always enough
# Target sequence (P11229 whole entry, looked up): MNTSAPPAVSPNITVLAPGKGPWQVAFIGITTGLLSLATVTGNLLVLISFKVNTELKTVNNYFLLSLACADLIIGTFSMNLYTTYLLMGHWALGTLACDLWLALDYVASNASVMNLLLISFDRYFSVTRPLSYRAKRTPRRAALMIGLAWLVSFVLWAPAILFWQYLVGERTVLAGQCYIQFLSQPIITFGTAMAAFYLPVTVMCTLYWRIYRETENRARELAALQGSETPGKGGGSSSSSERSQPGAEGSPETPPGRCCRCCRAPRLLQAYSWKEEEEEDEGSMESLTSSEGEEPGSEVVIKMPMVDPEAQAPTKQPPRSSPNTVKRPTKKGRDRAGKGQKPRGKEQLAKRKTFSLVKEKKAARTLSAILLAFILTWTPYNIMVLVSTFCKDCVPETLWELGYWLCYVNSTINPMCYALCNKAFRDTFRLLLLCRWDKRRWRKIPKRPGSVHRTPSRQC
# M1 PAM parental = nonselective activator or artifact in parental CHO-K1 calcium assay | 0.02% of 360,000 active | ATP EC20, Fluo-8 calcium fluorescence; 0% at ATP EC20, 100% at ATP max | AID 602247 | activation, % at 3 µM;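 active = activation above the run cutoff, the mean activation of all test compounds plus 3 SD, cut at about 40% in these data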;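 note: peak over basal fluorescence ratio in a 140 s read after ATP addition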
# CHO-K1 Ca antag = nonselective inhibitor or artifact in parental CHO-K1 cells | 0.6% of 360,000 active | inhibition, % at 3 µM | ATP-induced calcium, Fluo-8 fluorescence;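 active = inhibition above a per-plate cutoff, the plate's mean sample inhibition plus 3 SD, cut at about 24% in these data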;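 note: 0% = DMSO plus EC80 ATP and 100% = DMSO alone without ATP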
# CHRM1 agonist = human M1 muscarinic receptor agonism | CHO-K1 hM1, Fluo-8 calcium fluorescence, agonist mode; 0% DMSO, 100% acetylcholine EC100 | P11229 | activation, % at 3 µM | 0.33% of 360,000 active | AID 588814;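 active = activation above the run's mean compound activation plus 3 SD, cut at about 16% in these data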;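 note: peak over basal fluorescence ratio within a 140 s kinetic read after compound addition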
# CHRM1 antagonist = antagonists of human M1 muscarinic receptor; P11229; CHO-K1 hM1, Fluo-8 calcium fluorescence, ACh EC80 antagonist; inhibition, % at 3 µM; 1.3% of 360,000 active;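 active = percent inhibition above its own plate's cutoff, namely the mean of that plate's compound wells plus 3 SD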;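 note: peak over basal fluorescence ratio during 140 s after agonist addition; 0% = ACh EC80 plus DMSO and 100% = DMSO alone without agonist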
# * hit, by the source's call; x = not tested or not shown; + = active, no number. Most compounds without a hit are left out; they make up all but 2.3% or so of the library.
SMILES,CHO-K1 Ca ag,CHRM1 PAM,M1 PAM parental,CHO-K1 Ca antag,CHRM1 agonist,CHRM1 antagonist
COc1ccc(S(=O)(=O)N(CC(C)C)C2CCS(=O)(=O)C2)cc1OC (centres undefined),0.5,0.7,-21.9,-12.7,-2.3,-1.4
Cc1ccc(C)c(S(=O)(=O)N2CCN(C(=O)Cn3[nH]c(=O)c4ccccc4c3=O)CC2)c1,0.6,1.0,14.1,-9.1,-6.2,-9.4
CC(C)[N+](C)(CCOC(=O)C1c2ccccc2Oc2ccccc21)C(C)C,0.4,-24.5,0.3,12.0,-6.5,97.4*
C=C1C(=O)[C@]23C[C@H]1CCC2[C@@]1(C)C(C[C@@H]3O)[C@](C)(C(=O)OC)CC[C@@H]1OC(C)=O (some centres undefined),6.2,-23.5,-0.4,29.3*,-5.8,52.0*
Cc1ccc(S(=O)(=O)NC(=O)C2(C)CCN2C(=O)c2ccccc2)nc1 (centres undefined),0.6,3.7,1.5,2.6,-2.2,-5.3
COC(=O)c1sccc1S(=O)(=O)Nc1ccc(Cl)cc1,5.8,-7.1,2.4,-13.8,-2.5,9.6
CCCCCOc1ccc(C(=O)CCC(=O)NNC(=O)c2ccncc2)cc1,3.2,-0.7,4.5,-2.3,-1.5,0.2
CC1(C)CC(NC(=O)CCc2nnc(CCCCc3ccccc3)o2)CCO1 (centres undefined),0.8,10.2,13.7,-4.9,-4.4,-10.6
O=C(NCCN1CCOCC1)N1c2ccccc2Sc2ccccc21,2.1,-23.6,9.0,6.8,-5.2,61.5*
N#C/C(=C\c1coc2ccc(O)cc2c1=O)C(=O)Nc1nc2ccccc2s1,58.5*,-13.5,-19.4,40.3*,62.2*,20.5
CCOC(=O)N1CCN(C(=S)Nc2ccccc2C(C)C)CC1,0.0,-7.1,-10.0,3.7,10.1,17.2
Cc1occc1C(=O)NNC(=O)Nc1ccc(Cl)c(Cl)c1,0.6,7.3,10.2,-11.5,-4.3,-9.6
CN(CC(=O)Nc1ccc(N2CCOCC2)cc1)C(=O)CCc1ccccc1Cl,2.1,1.6,7.8,-5.9,-2.5,-0.5
O=C(CN1CCN(C(c2ccccc2)c2ccccc2)CC1)NC(=O)NCc1ccco1,-0.5,-10.9,-8.8,26.9*,-4.5,30.1*
CCc1ccc(NC(=O)CSc2nc(=O)n3cc(C)ccc3n2)cc1,0.2,-1.0,-8.0,43.0*,-2.8,4.0
CN(C)[C@@H]1CCC[C@@H]1OC(=O)C(c1ccccc1)c1ccccc1,1.6,-25.5,20.3,-7.8,-8.2,31.0*
Cc1ccccc1NC(=O)N1CCCC(c2nc(-c3ccc(F)cc3)no2)C1 (centres undefined),3.5,-4.0,5.0,-9.3,-6.2,-6.1
CCOc1ccc(-n2c(-c3ccc(OC)cc3)c[n+]3c2CCCCC3)cc1,1.6,-11.2,17.7,11.7,-10.4,17.0
COc1ccccc1Nc1nc(N)nc(CN2CCN(Cc3ccc4c(c3)OCO4)CC2)n1,-0.5,-5.8,-17.2,2.2,-6.1,11.1
CCSc1nnc(NC(=O)NC(C)(C(F)(F)F)C(F)(F)F)s1,9.3,-0.8,16.5,4.5,-5.0,3.7
CCCCNC(=O)C1c2ccccc2OCC(=O)N1CCc1ccccc1 (centres undefined),-0.4,x,-4.3,-7.3,x,x
CCOC(=O)N1CCN(C(=O)c2cnc(Nc3ccccc3OC)c3ccccc23)CC1,4.1,-12.7,3.6,6.8,-3.4,33.0*
c1ccc(SCCc2ccncc2)cc1,1.2,-29.3,4.3,5.8,-8.6,101.0*
CN(C)C(CNC(=O)CN1C(=O)NC2(CCCC2)C1=O)c1ccccc1 (centres undefined),0.8,-22.2,8.8,-4.4,-8.3,47.9*
CCOC(=O)N1CCC(NCCNC(=O)c2ccc(F)c(F)c2)CC1,0.7,-31.3,-17.9,2.7,63.9*,74.5*
SMILES,CHO-K1 Ca ag,CHRM1 PAM,M1 PAM parental,CHO-K1 Ca antag,CHRM1 agonist,CHRM1 antagonist
O=C(Nc1ccccc1F)C1CCCN1S(=O)(=O)c1cccc2nsnc12 (centres undefined),-0.2,4.8,-13.3,58.2*,-0.1,-8.6
COc1cccc(NC(=O)C2CCN(S(=O)(=O)c3ccc4c(c3)CC(C)N4C(C)=O)CC2)c1 (centres undefined),9.2,-4.5,3.0,-15.2,-0.3,3.9
FC(F)(F)c1cccc(NC(=S)NCc2ccc(Cl)cc2)c1,16.9*,-16.1,8.8,22.0,1.9,22.6
CC(C)CC(=O)NC(Nc1ccc([N+](=O)[O-])cc1)C(Cl)(Cl)Cl (centres undefined),16.4*,-14.4,3.1,13.4,-0.7,23.9
O=C(Nc1ccc(Cl)cn1)Nc1ccc(Cl)cn1,2.2,4.7,24.6,-3.4,-5.6,-5.4
CCN(CC)S(=O)(=O)c1ccc(C(=O)OCn2nnc3ccccc3c2=O)cc1,10.7,-14.7,2.1,7.6,-1.6,+
COc1cccc(-c2ccc3c(c2)C2CC3CCN2C(C)=O)c1 (centres undefined),1.0,3.8,8.1,-11.9,-3.4,-7.2
CN(C(=O)CN1C(=O)S/C(=C\c2ccccc2Cl)C1=O)C1CCS(=O)(=O)C1 (centres undefined),1.2,4.3,20.4,28.4*,-11.0,-2.4
COc1cccc(-c2cc(C(=O)N3CCN(c4ncccn4)CC3)c3ccccc3n2)c1,4.4,-11.1,-11.3,33.7*,0.3,45.2*
Cc1cc2nc(C)c(=O)n(C)c2cc1C,0.2,9.9,1.8,-0.6,-5.8,-12.9
CC(C)C(=O)Nc1ccc(C(=O)NNC(=S)NC(=O)c2ccco2)cc1,-0.5,18.6,11.5,-3.3,-3.4,-18.7
COc1cc(NC(=O)C2(C)CCCN2C(=O)C(C)C)cc(OC)c1OC (centres undefined),0.1,2.5,6.1,0.2,-4.2,-3.4
COC(=O)[C@]12CCCCC=C1N(Cc1ccccc1)C(=O)[C@H](CC(=O)NCCc1ccccc1OC)C2,2.6,x,15.6,-16.1,x,x
C#CCOCCOCCOCCNc1nc(N2CCN(C(=O)CCCCCCCCCCNC(=O)Cn3cc(CCCCCN)nn3)CC2)nc(N2CCN(C(=O)CCCCCCCCCCNC(=O)Cn3cc(CCCCCN)nn3)CC2)n1,2.9,-35.2,8.2,-7.4,-7.0,38.6*
Cc1ccc(NS(=O)(=O)c2ccc(-n3cccn3)cc2)cc1F,5.2,-6.7,4.4,-7.4,1.1,10.1
CCOC(=O)C1=C[C@@H](C(C)C)N(S(=O)(=O)c2ccc([N+](=O)[O-])cc2)[C@H]1c1ccccc1,3.4,-21.9,-8.4,16.4,-5.9,58.5*
CCOC(=O)c1ccc(S(=O)(=O)n2c(=O)oc3ccccc32)cc1,13.2,-23.2,-24.2,18.4,-0.2,31.2*
CC(OC(=O)c1cc(S(=O)(=O)N2CCOCC2)ccc1F)C(=O)NC1CCCCC1C (centres undefined),2.9,3.0,-0.2,-3.9,-2.3,3.6
